Data reported in PubChem BioAssay.
Active and inactive are the calls of the source.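 How the source made its calls: active means inhibition of the reporter signal at or above 50%; inactive means inhibition below 50%.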

Test: inhibitors of poly I:C-induced TLR3 signaling, primary screen, cell-based, poly I:C stimulus, luciferase, 10K MLSCN set (AID 602277)
Conditions: HEK293-TLR3 RL24 IRF3 luciferase reporter, at 10 µM, hits give high values

Compound	inhibition
O=C(NCCSc1c[nH]c2ccccc12)c1ccco1	32.9% (inactive)
CCOC(=O)CSc1nc2cc(C(=O)N3CCC(C(N)=O)CC3)ccc2c(=O)n1-c1ccccc1	9.87% (inactive)
Cc1cc2c(cc(C(=O)OCC(=O)NCc3cccs3)n2C(C)C)o1	77.6% (active)
CC(=O)NC1CC2CCCC(C1)N2CC(=O)Nc1ccccc1 (stereo not given)	-5.22% (inactive)
C=CCNc1oc(-c2cccc3ccccc23)nc1C#N	-35.7% (inactive)
COC(=O)c1oc2ccc(Br)cc2c1NC(C)=O	30.7% (inactive)
COc1ccc(CCNC(=O)CSc2nnc(CNc3ccc(Cl)cc3)o2)cc1OC	19.4% (inactive)
CCCS(=O)(=O)C(=C1Nc2ccccc2N1)S(=O)(=O)CCC	15.8% (inactive)
CCn1cc(C(=O)NCCC2=CCCCC2)c(=O)c2cc(S(=O)(=O)N(C)C)ccc21	17.6% (inactive)
CCc1ccc(NC(=O)CS(=O)CC(=O)NC(C)CCc2ccco2)cc1 (stereo not given)	13.9% (inactive)
O=C(OCCN=C1NS(=O)(=O)c2ccccc21)C1CC(=O)N(c2ccc(Cl)cc2)C1 (stereo not given)	23.6% (inactive)
O=C(c1cccc(C(=O)N2CCN(c3ccc(F)cc3)CC2)c1)N1CCN(c2ccc(F)cc2)CC1	-5.26% (inactive)
CCOP(=O)(c1ccc(N(C)C)cc1)C(O)c1c(Cl)cccc1Cl (stereo not given)	19.2% (inactive)
CN1CCN(C(=O)C2(NC(=O)Nc3cccc(F)c3)CCCCC2)CC1	3.07% (inactive)
CCCOC(=O)/C(C(N)=NCc1ccccc1)=C(\O)OCCC	-11.9% (inactive)
CC(=O)N1CCN(c2ccc(NC(=O)c3ccc(C(C)(C)C)cc3)cc2)CC1	-42.5% (inactive)
OC(CN1CCOCC1)Cn1c(-c2cccc(Cl)c2)nc2ccccc21 (stereo not given)	32.2% (inactive)
CCN(CC)C(=O)C1CCC(CNS(=O)(=O)c2cccc3cccnc23)CC1 (stereo not given)	16.8% (inactive)
CN(C)Cc1cn(CCC(=O)O)c2ccccc12	19.4% (inactive)
CC(NS(=O)(=O)c1ccc(OCC(=O)N2CCOCC2)c(Cl)c1)c1ccccc1 (stereo not given)	12.4% (inactive)

Compound	inhibition
CCOc1ccc2nc(N3CCC(C(=O)N4CCN(C5CCCCC5)CC4)CC3)sc2c1	-73.6% (inactive)
O=C(O)CSC1CC(=O)N(c2ccc(Cl)c(Cl)c2)C1=O (stereo not given)	8.23% (inactive)
CCN(C(C)=O)c1nnc(CSc2nc3ccccc3s2)s1	-233% (inactive)
O=C(CNCCC1=CCCCC1)Nc1ccccc1N1CCCCC1	18.4% (inactive)
COCC(C)NC(=O)CCS(=O)(=O)c1nc(-c2ccc(OC)cc2)cc(C(F)(F)F)n1 (stereo not given)	1.39% (inactive)
CSc1ccccc1NC(=O)C1CCCO1 (stereo not given)	-1.95% (inactive)
O=C(CN(Cc1ccc(F)cc1)C(=O)Cn1nnc2ccccc21)NCC1CCCO1 (stereo not given)	26.1% (inactive)
O=C(CSc1nnc(-c2ccccc2)o1)N1CCc2ccccc2C1	22.9% (inactive)
CCn1c(-c2cc(Br)ccc2O)n[nH]c1=S	9.74% (inactive)
CCOC(=O)c1ccc(NS(=O)C23CC4CC(CC(C4)C2)C3)cc1 (stereo not given)	6.33% (inactive)
O=C1CCC(c2ccccc2)N1C(=O)c1cccnc1 (stereo not given)	9.24% (inactive)
CC1Cc2nc(SCC(N)=O)n(Cc3ccccc3)c(=O)c2S1 (stereo not given)	36% (inactive)
CCC(=O)Nc1cc(C)c(NC(=O)C23CC4CC(CC(C4)C2)C3)cn1	18.1% (inactive)
O=C(c1ccc(Br)o1)N(Cc1ccccc1)c1ccccn1	-0.317% (inactive)
CCN1C(=O)/C(=C2\C=Cc3ccccc3N2CC)OC1=S	-8.93% (inactive)
COc1ccc(C)cc1S(=O)(=O)N(C)CC(=O)Nc1ccc2c(c1)OCCO2	-10.2% (inactive)
O=C(NC1CCCCC1)c1nc2c(nnn2Cc2ccccc2Cl)c(=O)[nH]1	6.18% (inactive)
O=C(NCCN1CCOCC1)c1ccc2c(c1)N(Cc1ccccc1F)C(=O)CS2	22.6% (inactive)
CN(C(=O)C1CCOC1)c1nnc(-c2cccnc2)s1 (stereo not given)	-24.2% (inactive)
c1ccc(-c2nc3nonc3c3nc4ccccc4n23)cc1	-7.48% (inactive)
